# Only some compounds are listed: those with a hit (about 22% of all), similar ones and a draw of the others.
# LmPK inhibitor – inhibitors of Leishmania mexicana pyruvate kinase | Q27686 | purified LmPK, Kinase-Glo ATP luminescence, 1 h | Potency, µM (top dose mostly 57.5 µM), inactives show at the top dose activity change, negative = inhibition, most hits filed as inhibitors | 290,000 compounds, 0.37% hits; also: potency is read from the fitted curve at half-maximal effect; % is scaled to controls: 0 for no effect and ±100 for the full control effect
# Target sequence (Q27686 whole entry, looked up): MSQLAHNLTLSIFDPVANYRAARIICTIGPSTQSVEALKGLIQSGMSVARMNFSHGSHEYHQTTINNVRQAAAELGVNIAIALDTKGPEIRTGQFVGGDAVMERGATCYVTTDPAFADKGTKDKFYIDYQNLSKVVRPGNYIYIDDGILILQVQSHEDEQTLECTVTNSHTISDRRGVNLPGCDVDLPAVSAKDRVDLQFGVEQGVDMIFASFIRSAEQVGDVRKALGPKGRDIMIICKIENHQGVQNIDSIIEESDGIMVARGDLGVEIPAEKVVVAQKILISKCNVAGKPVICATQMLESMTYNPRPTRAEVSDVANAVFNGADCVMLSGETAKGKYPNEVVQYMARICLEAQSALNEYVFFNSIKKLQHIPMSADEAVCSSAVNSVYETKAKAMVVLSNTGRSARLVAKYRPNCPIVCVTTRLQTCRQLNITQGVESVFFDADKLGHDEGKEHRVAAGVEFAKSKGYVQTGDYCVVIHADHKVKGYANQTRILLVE
#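 Purified LmPK (0.1 nM) with 0.5 mM PEP and 0.1 mM ADP in imidazole buffer pH 7.2 with MgCl2/KCl, 1 h at room temperature. ATP formed was read by luciferase luminescence and normalized to no-enzyme and uninhibited controls.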
# Pf growth 48h – inhibits P. falciparum growth in the first generation, 48 h; Potency, µM (titrated, usually from 28.7 µM), for inactives: at the top dose activity change, negative = inhibition, usual class: inhibitors; 310,000 compounds, 5.9% hits; P. falciparum luciferase growth in erythrocytes, 48 h; also: potency is read from the fitted curve at half-maximal effect; % is scaled to controls: 0 for no effect and ±100 for the full control effect
#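 First compound was added to culture medium, then infected red cells at 0.1% parasitemia and 2% hematocrit (final). After incubation at 37 C under 5% CO2, luciferase detection reagent was dispensed and light output recorded.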
# Shiga inhibitor – Shiga toxin inhibition. AID 2315. Vero cells, Shiga toxin protein synthesis inhibition reporter. 290,000 compounds, 9.2% hits. inhibition, % at 38.7 µM; in the data active = inhibition mostly above about 28%, no sharp cut-off; inactive = mostly below about 43%; also: 0% is about no effect
# Pf growth 96h – P. falciparum growth inhibition at 96 hour, primary screen for plastid delayed-death inhibitors; P. falciparum luciferase reporter growth, 96 h; Potency, µM (series often up to 28.7 µM), for the others: top-dose activity change, negative = inhibition, usual class: inhibitors; 320,000 compounds, 6.9% hits; AID 504834; also: potency is read from the fitted curve at half-maximal effect; % is scaled to controls: 0 for no effect and ±100 for the full control effect
#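 Plates of compound plus infected erythrocytes (2% hematocrit, 0.05% parasitemia final) incubate 96 hours, 37 C, 5% CO2. Detection reagent added; reduced luminescence from the parasites' luciferase reporter flags inhibition.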
# Cycloheximide cs – counter-screen for Shiga toxin inhibitors: cycloheximide protein synthesis inhibition | cell reporter, cycloheximide protein synthesis inhibition counterscreen | max response, % | 300,000 compounds, 12% hits | AID 2314; in the data active = max response mostly above about 13%, no sharp cut-off; inactive = mostly below about 14%; also: read at 38.3 µM for the half of the compounds with a filed dose; 0% is about no effect
# * hit, by the source's call; i = inactive; ? = inconclusive; nt = no result shown; [ ] = dose if it differs, or a comment. Unless noted, calls follow the shape of the dose curve; as a rule, active = well fitted inhibition curve with a large enough effect; inconclusive = small, poorly fitted or top-dose-only effect, or another doubt; inactive = no such curve, though single readings can be large or run the other way.
SMILES,LmPK inhibitor,Pf growth 48h,Shiga inhibitor,Pf growth 96h,Cycloheximide cs
CC(C)CNC(=O)COC(=O)c1c2c(nc3ccccc13)/C(=C/c1cccs1)CC2,0%,?,56*,?,25*
N#Cc1cc2cc3c(cc2nc1SCC(=O)N1CCOCC1)OCO3,-3%,133%,83*,?,28*
O=C(O)c1cccc(OS(=O)(=O)c2cc(Br)ccc2Br)c1,nt,-18%,nt,-20%,nt
CN(c1cccc(NC(=O)c2ccc(C(C)(C)C)cc2)c1)S(C)(=O)=O,10%,272%,42,-10%,43*
O=C(COC(=O)CNC(=O)c1cccc([N+](=O)[O-])c1)Nc1nc2ccccc2s1,-1%,8%,33,8%,15*
COc1ccc(C(=O)CNc2ccccc2C#N)cc1,6%,4%,76*,-29%,28*
COc1ccc(NC(=O)CCNC(=O)c2ccco2)cc1S(=O)(=O)N(C)C,-1%,5%,-4,-13%,-4
CCCC(=O)NCC(c1cccs1)S(=O)(=O)c1ccc(Cl)cc1 (stereo not given),0%,-21%,7,2.6µM*,6
Oc1ccc2ccccc2c1C=NC1CCCCC1,2%,?,28,?,24
CN1CCN(c2ccccc2NC(=O)c2ccc(-c3ccc(Cl)cc3Cl)o2)CC1,3%,nt,-2,4.1µM*,-2
COc1cc2ncnc(NCc3ccc(C)cc3)c2cc1OC,3%,?,-8,?,-4
Cc1ccc(S(=O)(=O)Nc2cc(-c3ccccc3)nn2C)cc1Cl,2%,49%,-3,112%,0
NC(=O)CC1NC(=O)c2cc([N+](=O)[O-])cc(I)c2OCCC(C(N)=O)NC(=O)[C@@H]2CCCN2C1=O (stereo not given in full),1%,-3%,-17,0%,-2
Cc1ccc2nc(-c3ccccn3)[nH]c2c1,22µM*,176%,15,?,18*
CC(C)c1ccc(/C=N/NC(=O)CC(=O)NC2CCCCC2)cc1,0%,35%,25,90%,-6
CC(C)Cc1nc2ccccc2n1CCc1ccccc1,-1%,9.3µM*,-15,6.6µM*,-6
O=C(NC1CCCCC1)C(c1cccnc1)N(C(=O)c1csnn1)c1ccccc1 (stereo not given),8%,-8%,-10,2%,-3
c1ccc2c(c1)CCN(c1nc3cc4c(cc3s1)OCO4)C2,?,32%,97*,0%,40*
Cc1cc(C(=O)N2CCCC(N3CCN(c4cccc(Cl)c4)CC3)C2)nn1C (stereo not given),6%,56%,66,-15%,19*
CC1CCCCC12NC(=O)N(CC(=O)NCCc1c[nH]c3ccccc13)C2=O (stereo not given),nt,?,nt,-14%,nt
Cc1cc(NC(=O)CN(C)CC(=O)Nc2ccc(F)c(F)c2F)no1,nt,6%,nt,-10%,nt
Cc1ccccc1-n1c(C)cc(/C=N/Nc2ccc([N+](=O)[O-])cn2)c1C,2%,?,91*,nt,36*
COc1ccc(-n2nc(C(=O)NCC(=O)N3CCCC3)c3ccccc3c2=O)c(OC)c1,-1%,17%,18,38%,11
Cc1ccc(CNC(=O)c2ccc(OCC(C)C)cc2)n1C,1%,-16%[0.00184 µM],-4,-23%,3
Cc1ccccc1NCCC(=O)Nc1ccc(Cl)cc1,1%,16%,46,30%,6
SMILES,LmPK inhibitor,Pf growth 48h,Shiga inhibitor,Pf growth 96h,Cycloheximide cs
C=CCOc1ccc(C2C(C#N)=C(N)N(N(C)C)C3=C2C(=O)CCC3)cc1 (stereo not given),-2%,?,-6,31%,-3
CCOC(=O)c1ccc(NC(=O)Nc2cccc(C)n2)cc1,1%,-5%,1,-11%,-5
CCOc1ccc(OCCC(=O)N(CC)CC(=O)NCc2cccs2)cc1,nt,-19%,nt,5%,nt
CC1CCC(NC(=O)C2CC(=O)N(c3ccc4c(c3)OCCO4)C2)CC1 (stereo not given),2%,4%,22,15%,4
COC(=O)c1nc2nc(-c3cccs3)cc(C(F)(F)F)n2n1,0%,12%,1,-13%,-1
Cc1ccc(Cn2nnnc2CN2CCC(O)(c3ccc(F)cc3)CC2)cc1,-1%,13µM*,2,36%,-2
CCCC(=O)O[C@]1(C(=O)CCl)[C@H](C)C[C@@H]2[C@H]3CCC4=CC(=O)C=C[C@]4(C)[C@@]3(F)C(=O)C[C@@]21C,nt,?,nt,1.9µM*,nt
C[C@H](NC(=O)[C@@H]1Cc2ccccc2CN1C(=O)OC(C)(C)C)C(=O)NC1CCCCC1,-1%,?,32,13%,-2
CC(C)N(Cc1cnn(C)c1)Cc1nc(COc2ccccc2)no1,0%,-17%,-11,77%,-5
COc1cc(CNC(C)C23CC4CC(CC(C4)C2)C3)ccc1OCC(=O)NC(C)(C)C (stereo not given),-2%,10µM*,4,-1%,-4
COC(=O)c1ccc(C(=O)OCc2nc3cc4ccccc4cc3[nH]2)cc1,5%,63%,14*,?,29*
Cc1c(N=C2N=C(NC(=O)c3ccc(F)cc3)c3ccccc32)c(=O)n(-c2ccccc2)n1C,1%,7.4µM*,-2,9%[5.75 µM],-1
Cc1ccc2nc3c(c(N)c2c1)CCN3C,2%,-14%,10,?,2
Cc1ccc(C(=O)Nc2sc3c(c2C(=O)O)CCCC3)o1,-4%,24%,68*,22%,52*
CC(=O)c1ccc(OCC(=O)NC(=O)NC2CCCCC2)cc1,-1%,-9%,3,-19%,1
COc1ccc2cc(/C(C)=N/NC(=O)c3cc(-c4cccnc4)nc4ccccc34)ccc2c1,2%,-1%,-6,?,-1
COC(=O)c1cccnc1-n1c(=O)c2cccnc2n(Cc2ccc([N+](=O)[O-])cc2)c1=O,10%,10µM*,-11,?,-2
COc1ccc(OC)c(NC(=O)c2nc3ccccc3s2)c1,1%,68%,44,37%,31*
CCCCC(=O)Oc1c(S(=O)(=O)c2ccccc2)c(C)nn1C(C)(C)C,1%,40%,-6,9%,8
O=C(NCc1ccco1)c1ccc(CNc2c(N3CCCCC3)c(=O)c2=O)cc1,0%,6%,-17,10µM*,-3
Nc1ccc([As](=O)(O)O)cc1,7%,15µM*,-3,8.3µM*,-2
CCOc1cc(/C=N/Nc2cccc(C(=O)O)c2)ccc1OC(=O)c1ccccc1,3%,129%,186*,48%,61*
COCCN(C(=O)COC(=O)CCOc1ccccc1C)c1c(N)n(Cc2ccccc2)c(=O)[nH]c1=O,nt,-5%,nt,-1%,nt
CCCNC(=O)CN1C(=O)COc2ccc(S(=O)(=O)N3CCCCCC3)cc21,-1%,-8%,-3,-5%,-4
COc1ccc(CNc2nc3ccccc3n2C)c(OC)c1,18µM*,139%,82*,101%,40*
CCS(=O)(=O)c1ccc2oc(Nc3ccc(C(C)(C)C)cc3)nc2c1,3%,?,3,-29%,-2
CCc1ccc2nc(NC(=O)CCCc3cccs3)sc2c1,0%,nt,49*,-5%,33*

# Bioassay records deposited in PubChem by National Center for Advancing Translational Sciences (NCATS).
